From PubChem BioAssay (NCI)
This is part of a sample that, as a whole, favours compounds with a hit. Of some 79,000 tested, about 15% had one in any assay. Rule as the data show it: active = growth inhibition above about 70%; inactive = the rest. Where a SMILES comes first, the peptide text is derived from it. The star is where a group is joined. Cbz = O=C(OCc1ccccc1)*

Columns and labels:
[1] = NCI Yeast Anticancer Drug Screen. Data for the rad50 strain (AID 155);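 also: 0% = growth of vehicle-only cultures of the same strain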; details: S. cerevisiae rad50 strain growth inhibition; at 50.0 µM; stronger effect = higher value
How it was run: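 Readout: growth inhibition relative to vehicle-treated cultures. Compound exposure was carried out in a genetically defined yeast strain deficient in DNA damage repair.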

[2] = NCI Yeast Anticancer Drug Screen. Data for the mec2-1 strain (AID 157); details: S. cerevisiae mec2-1 strain, at 50.0 µM, stronger effect = higher value
How it was run: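 Strain: mec2-1 (DNA repair/cell cycle alteration). Compound exposure, then growth measured; inhibition expressed relative to vehicle.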

[3] = NCI Yeast Anticancer Drug Screen. Data for the sgs1 mgt1 strain (AID 161);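 also: 0% = growth of cultures given vehicle only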; details: S. cerevisiae sgs1 mgt1 strain, at 50.0 µM, stronger effect = higher value
How it was run: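 Mutant yeast exposed to compound; growth scored against vehicle-only wells.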

[4] = NCI Yeast Anticancer Drug Screen. Data for the cln2 rad14 strain (AID 165);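 also: 0% = growth equal to vehicle treated cultures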; details: S. cerevisiae cln2 rad14 strain, at 50.0 µM, stronger effect = higher value
How it was run: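 Compounds are applied to the cln2 rad14 yeast strain, and growth is then compared with that of vehicle-treated cultures to give inhibition.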

[5] = NCI Yeast Anticancer Drug Screen. Data for the bub3 strain (AID 167); details: S. cerevisiae bub3 mutant strain, at 50.0 µM, stronger effect = higher value
How it was run: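 Readout: yeast growth inhibition, expressed relative to vehicle-only wells. The test organism is a mutant strain from a panel with lesions in DNA repair or checkpoint genes.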

[6] = NCI Yeast Anticancer Drug Screen. Data for the mlh1 rad18 strain (AID 175); details: S. cerevisiae mlh1 rad18 strain growth inhibition; at 50.0 µM; stronger effect = higher value
How it was run: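 Read-out is yeast growth inhibition, calculated against vehicle-only controls. The compound was applied to a strain engineered with DNA damage repair alterations.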

Measured: growth inhibition

CC(C)CC(NC(=O)C(CO)NC(=O)OCc1ccccc1)C(=O)NC(Cc1ccc(O)cc1)C(N)=O (stereo not drawn) (Cbz-Ser-Leu-Tyr-NH2; configuration not given here)
inactive: [1] 47.5% | [2] -8.05% | [3] 27.6% | [4] 4.9% | [5] 3.95% | [6] 13.7%

COc1cc([C@@H]2OC(=O)C3C2C(=O)O[C@H]3c2ccc(O)c(OC)c2)ccc1O (stereo partly specified)
inactive: [1] 7.55% | [2] 14.2% | [3] 9.25% | [4] 17.4% | [5] 0.55% | [6] 24.2%

O=C(O)CCNc1ccccc1C(=O)O
inactive: [1] -8.4% | [2] -15.2% | [3] -13.9% | [4] -9.6% | [5] -40.8% | [6] -0.25%

CCc1ccccc1NC(=O)CCl
inactive: [1] 9.15% | [2] 0.3% | [3] -0.35% | [4] 17.6% | [5] -3.1% | [6] 2.75%

[O-][N+](=Nc1ccccc1Cl)c1ccccc1Cl
inactive: [1] 44% | [2] 16% | [3] 62.7% | [4] 4.15% | [5] 28.2% | [6] 31.2%

C=CCn1ccc(=O)nc1SCc1ccccc1
inactive: [1] 5.45% | [2] -4.8% | [3] 0.4% | [4] -33.5% | [5] 3.35% | [6] 0.05%

CCOc1ccc(NC(=O)C(=O)C(C(=O)c2ccc3ccccc3c2)C2OC(=O)c3ccccc32)cc1 (stereo unspecified)
inactive: [1] 13.1% | [2] 3.45% | [3] -2.4% | [4] -17.6% | [5] 7.85% | [6] 6.8%

c1ccc2cc(C3OCCCO3)ccc2c1
inactive: [1] 19.4% | [2] 10.2% | [3] -2.05% | [4] -62.9% | [5] -2.45% | [6] 4.2%

Cc1cc(C)n(/N=C/c2ccco2)c(=O)c1C#N
inactive: [1] -20.3% | [2] -33.1% | [3] -26.1% | [4] 11.4% | [5] -17.5% | [6] -10.7%

N=C1CCCS1
inactive: [1] -7.05% | [2] -2.35% | [3] -7.1% | [4] -6.3% | [5] -49.5% | [6] -4.7%

COC(=O)NS(=O)(=O)C1=Cc2cccc3cccc1c23
inactive: [1] 8.55% | [2] 4.95% | [3] 9.25% | [4] 9.75% | [5] 6.35% | [6] 8.4%

O=C(O)c1oc(C(=O)O)c(C(=O)O)c1C(=O)O
inactive: [1] -15% | [2] -38.1% | [3] -18.6% | [4] -28.6% | [5] -32.1% | [6] 7.6%

C/C=C/c1cc(C)cc(C)c1OC(C)CC (stereo unspecified)
inactive: [1] -2.45% | [2] -9.75% | [3] 11.4% | [4] -34.5% | [5] -17.9% | [6] 10.1%

COc1cc([N+](=O)[O-])c(OC)cc1N
inactive: [1] 2.45% | [2] -8.3% | [3] -13.1% | [4] -27.4% | [5] -27.4% | [6] 27.6%

N#CC1(N=Cc2ccc3c(c2)OCO3)c2ccccc2-c2ccccc21
inactive: [1] 15.2% | [2] 6.85% | [3] 5.8% | [4] -9.35% | [5] 8.55% | [6] 4.95%

Cn1c2ccccc2c2oc(CO)cc(=O)c21
inactive: [1] 13.2% | [2] 0.4% | [3] 5.8% | [4] 23.9% | [5] 10.4% | [6] 19.3%

CCOC(=O)c1nc2ccccc2nc1NCc1ccc(Cl)cc1Cl
inactive: [1] 6.45% | [2] 19% | [3] -24.7% | [4] 8% | [5] -16.6% | [6] -30.9%

NCc1c(Cl)c(Cl)c(Cl)c(CN)c1Cl
inactive: [1] 21.3% | [2] -14.2% | [3] 14.1% | [4] 11.9% | [5] 17.8% | [6] 19.5%

COc1ccc2c(ccc[n+]2CC(=O)c2ccc(SC)cc2)c1
inactive: [1] 1.9% | [2] 12.3% | [3] 20.1% | [4] 21.4% | [5] 19.6% | [6] 0.75%

CCN(CC)CCOc1ccc2ccccc2c1C(Cc1ccccc1)NCCO (stereo unspecified)
inactive: [1] -13.2% | [2] 1.95% | [3] -20.2% | [4] -19.6% | [5] 3% | [6] 3.05%

CCCCCCCCCOc1ccc2ccccc2c1
inactive: [1] -16.9% | [2] 16.1% | [3] 22.4% | [4] -17.9% | [5] -15.2% | [6] -4.5%
